Results published in PubChem BioAssay (NCATS).
“And” between values parts separate entries of the source, which are not always exact repeats. Equal entries are not always repeated. Records with an inconclusive call do not appear. Unmarked numbers belong to inactive results. The source made the active and inactive calls. Calls come from the whole dose curve; as a rule, active = well fitted inhibition curve with a large enough effect; inconclusive = small, poorly fitted or top-dose-only effect; inactive = no such curve, though single readings can be large or run the other way.

Assay: Primary qHTS for inhibitors of nuclear receptor binding SET domain protein 2 (NSD2) in an RCH-ACV wild type WT cells (2C) (AID 1645877); note: nearly all actives have a fitted effect of over 70% in size
Settings: RCH-ACV (leukaemia line) NSD2 WT (2C) viability, CellTiter-Glo, 72 h; series mostly up to 44.9 µM
From the text: Assay Provider: Jonathan D. Licht, MD
University of Florida College of Medicine, Gainesville, FL
Mutations in epigenetic regulators are common in relapsed pediatric acute lymphoblastic leukemia (ALL). Here, we uncovered the mechanism underlying the relapse of ALL driven by an activating mutation of the NSD2 histone methyltransferase (p.E1099K). […] Correction of this mutation restored glucocorticoid sensitivity. The transcriptional response to glucocorticoids was blocked in NSD2 mutant cells due to depressed glucocorticoid receptor (GR) levels and the failure of glucocorticoids to autoactivate GR expression. […] Pre-treatment of NSD2 p.E1099K cell lines and PDX samples with PRC2 inhibitors reversed glucocorticoid resistance in vitro and in vivo.
High-throughput drug screening of isogenic RCH-ACV cell lines was performed at the National Center for Advancing Translational Science (NCATS), National Institutes of Health as previously described (1). Briefly, isogenic RCH-ACV NSD2 p.E1099K mutant (9B) and WT cells (2C) were plated at 500 cells/well in a 1536-well plate with a 72-hour incubation with compounds prior to addition of CellTiter-Glo to assess cell viability. NCATS libraries screened include: NPC, MIPE 5.0, Kinase and NPACT. To determine compound activity in the qHTS assay, the concentration-response data for each sample was plotted and modeled by a four-parameter logistic fit yielding IC50 and efficacy (maximal response) values. The area under the curve (AUC) of the dose-response curve ensures both efficacy (magnitude of cell killing) and potency (concentration that elicits cell killing) are accounted for in the analysis of activity.
1. Tobie D Lee, Olivia W Lee, Kyle R Brimacombe, Lu Chen, Rajarshi Guha, Sabrina Lusvarghi, Bethilehem G Tebase, Carleen Klumpp-Thomas, Robert W Robey, Suresh V Ambudkar, Min Shen, Michael M Gottesman, Matthew D Hall. A High-Throughput Screen of a Library of Therapeutics Identifies Cytotoxic Substrates of P-glycoprotein. Mol Pharmacol. 2019, Nov;96(5):629-640.
% is set by controls: 0 for no effect and ±100 for the full control effect; potency is the fitted concentration of half-maximal effect.

| SMILES | Potency | activity change, negative = cell killing |
| --- | --- | --- |
| C[C@@]1(F)[C@H](O)[C@@H](CO)O[C@H]1n1ccc(N)nc1=O | inactive |  |
| COC(=O)C#Cc1ccc([N+](=O)[O-])cc1 | 4.11 µM (active) |  |
| CCOC(=O)c1c2c3c(cccc3[nH]c1=O)C(=O)c1ccccc1-2 | inactive |  |
| Cc1ccc(C(=O)N2CCN(c3ccc([N+](=O)[O-])cc3)CC2)cc1Cl | 11.5 µM (active) |  |
| Cn1cc(-c2cnc3ccc4ccc(CS(=O)(=O)NCc5ccccn5)cc4c(=O)c3c2)cn1 | 23 µM (active) |  |
| COc1cc(-c2cc(-c3ccc(N4CCNCC4)cc3)cnc2C)cc(OC)c1OC | 7.42 µM (active) |  |
| C#Cc1cccc(Nc2ncnc3cc4c(cc23)OCCOCCOCCO4)c1 | inactive |  |
| COc1ccc(Cl)cc1[C@@]1(F)C(=O)Nc2cc(C(F)(F)F)ccc21 | 5.78 µM (active) |  |
| CC(=O)Nc1ccc(C(=O)NC(C)(C)C)cc1 | inactive |  |
| COc1cc(O)ccc1OCCNCC(O)COc1cccc2[nH]c3ccccc3c12 (stereo not given) | 20.5 µM (active) |  |
| COc1cc2ncnc(Nc3ccc(NC(=O)c4ccccc4)cc3)c2cc1OC | 5.8 µM (active) |  |
| CCCCCCCCCCCCC/C=C/[C@@H](O)[C@H](CO)N(C)C |  | 4.48% [at 4.96 µM] |
| O=C(O)c1c[nH]c2c(ccc3ccccc32)c1=O | inactive |  |
| CC(C)n1cnc2c(Nc3cccc(Cl)c3)nc(NCCO)nc21 | 8.17 µM (active) |  |
| CN1CCC(c2c(O)cc(O)c3c(=O)cc(-c4ccccc4Cl)oc23)C1CO (stereo not given) | 0.332 µM (active) |  |
| C[C@@H]1N=C(N)NC(N(C)C)=N1 | inactive |  |
| FC(F)(F)c1ccc(CNc2ccc(Cc3c[nH]c4ncccc34)cn2)cc1 | 14.5 µM (active) and 8.33 µM (active) |  |
| C=C[C@H]1CN2CCC1C[C@@H]2C(O)c1ccnc2ccc(OC)cc12 (stereo not given in full) | inactive |  |
| Cc1ccc(CCCO)c(NCc2ccc3nc(NCCCN4CCOCC4)n(Cc4nc(C)ccc4O)c3c2)c1 | 11.5 µM (active) |  |
| C[N+]1(C)[C@@H]2CC[C@H]1CC(OC(=O)C(O)c1ccccc1)C2 (stereo not given in full) | inactive |  |

| SMILES | Potency | activity change, negative = cell killing |
| --- | --- | --- |
| O=C(CCCCCCC(=O)Nc1ccc(C2OC(CSc3nc(-c4ccccc4)c(-c4ccccc4)o3)CC(c3ccc(CO)cc3)O2)cc1)NO (stereo not given) | 3.65 µM (active) |  |
| CN1CCN(Cc2ccc(Nc3ncc(Cl)c(Nc4ccccc4S(=O)(=O)N(C)C)n3)cc2)CC1 | 0.0152 µM (active) |  |
| O=C(c1ccc(-c2ccc(Cl)cc2)o1)N(Cc1ccccn1)c1ccc(N2CCNCC2)cc1 | 16.4 µM (active) |  |
| CC1(C)SC2C(NC(=O)[C@H](C(=O)O)c3ccsc3)C(=O)N2C1C(=O)O (stereo not given in full) | inactive |  |
| CCOC(=O)c1cnn(-c2ccc(NC(=O)C(Cl)=C(Cl)Cl)cc2)c1C(F)(F)F | 6.49 µM (active) |  |
| Cc1ccc(NS(=O)(=O)c2cc3c(cc2F)NC(=O)CC3)cc1Cl | inactive |  |
| CCn1c(=O)c2cc(C(N)=O)c(N)nc2n(C2CC2)c1=O | inactive |  |
| CCOc1cccc2c1OC(c1ccc(F)cc1)C([N+](=O)[O-])=C2 (stereo not given) | 5.8 µM (active) |  |
| CC(CCc1ccccn1)(CCc1ccccn1)C(=O)c1ccccc1 | inactive |  |
| CCNC(=O)[C@@H]1CCCN1C(=O)[C@H](CCCN=C(N)N)NC(=O)[C@H](CC(C)C)NC(=O)[C@@H](CC(C)C)NC(=O)[C@H](Cc1ccc(O)cc1)NC(=O)[C@H](CO)NC(=O)[C@H](Cc1c[nH]c2ccccc12)NC(=O)[C@H](Cc1cnc[nH]1)NC(=O)[C@@H]1CCC(=O)N1 | inactive |  |
| O=S(=O)(NCCNC/C=C/c1ccc(Br)cc1)c1cccc2cnccc12 | 14.8 µM (active) |  |
| CCN1CCC[C@@H]1CNC(=O)c1ccc2c(c1)NC(=O)/C(=C/c1ccccc1F)S2 | 5.15 µM (active) |  |
| CCOC(=O)CCC(=O)O[C@H]1[C@H](O[C@@H]2[C@@H](C)[C@H](O[C@H]3C[C@@](C)(OC)[C@@H](O)[C@H](C)O3)[C@@H](C)C(=O)O[C@H](CC)[C@@](C)(O)[C@H](O)[C@@H](C)C(=O)[C@H](C)CC2(C)O)O[C@H](C)C[C@@H]1N(C)C (stereo not given in full) | inactive |  |
| CN(CCCNC(=O)c1ccc2nc3c(c(Cl)c2c1)CCCC3)Cc1ccccc1 | 8.17 µM (active) |  |
| CNc1ncc2cc(-c3cc(NC(=O)NCCC(C)(C)C)c(F)cc3C)c(C)nc2n1 | 0.59 µM (active) |  |
| Oc1cccc(Nc2ccnc3cc(-c4cccc(CN5CCOCC5)c4)sc23)c1 | 1.46 µM (active) |  |
| CC(=O)N1CCN([C@H]2CCN(C(=O)N(C)[C@H](C)c3cc(C(F)(F)F)cc(C(F)(F)F)c3)[C@@H](c3ccc(F)cc3C)C2)CC1 | 14.5 µM (active) |  |
| NC(=O)c1nc(F)c[nH]c1=O | inactive |  |
| O=c1cc(-c2ccc(O)cc2)oc2cc(OC3OC(CO)C(O)C(O)C3O)c(C3OC(CO)C(O)C(O)C3O)c(O)c12 (stereo not given) | inactive |  |
| COc1cc(N2CCN(C(C)=O)CC2)ccc1Nc1ncc(Cl)c(Nc2ccc(N3CCN(C(C)=O)CC3)cc2OC)n1 | 6.49 µM (active) and 13.2 µM (active) |  |
